Nrf2 ARE act = Nrf2 pathway activation; AREc32 ARE-luciferase reporter (MCF7-derived line), luminescence, 24 h; Potency, µM (doses to about 46.1 µM), usual class: activators; 0.31% of 410,000 active; note: nearly all actives have a fitted effect of over 65% in size
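ARE-driven firefly luciferase activity in AREc32 cells measured after a 24 hr compound exposure at 37 deg C, using Steady-Glo reagent and a 30 min room-temperature hold.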
ATXN2 expr inh = reduces ATXN2 reporter expression in HEK-293 cells; 0.72% of 360,000 active; Potency, µM (titrated, usually from 57 µM), actives largely listed as inhibitors; HEK-293 ATXN2-luciferase reporter, luminescence, 24 h; AID 1745845; note: nearly all actives have a fitted effect of over 55% in size
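ATXN2-luciferase reporter cells (luciferase flanked by upstream and downstream ATXN2 gene portions) were treated 24 h at 37 °C with compounds at up to 57 uM. SteadyGlo luminescence gave expression; GF-AFC fluorescence gave viability.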
A549 tox = counter-screen for Nrf2 inhibitors: cytotoxicity in A549 cells; A549 ARE-Fluc cells, CellTiter-Fluor viability, 18-24 h; Potency, µM (highest dose often 46 µM), hits mostly inhibitors; 0.16% of 390,000 active
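Cytotoxicity counterscreen: CellTiter-Fluor fluorescence was measured in A549 ARE_Fluc cells after 18-24 h of compound exposure in a concentration series. The subsequent BugLite luminescent read reports ARE-luciferase activity.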
Nrf2 inh = Nrf2 pathway inhibition; A549 ARE-Fluc reporter, luciferase luminescence, 18-24 h; Potency, µM (series often up to 46 µM), hits mostly inhibitors; 2.1% of 360,000 active; AID 504444; note: nearly all actives have a fitted effect of over 60% in size
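Quantitative HTS in A549 cells stably bearing an antioxidant response element-firefly luciferase construct. Inhibition of Nrf2-driven transcription was scored by luminescence after 18-24 h of compound exposure at 37 °C.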
S2 tox = reduces viability in counter-screen for ATXN expression inhibitors; S2 cells (HEK-293 line with an ATXN2-luciferase reporter) viability, CellTiter-Fluor protease fluorescence, 24 h; Potency, µM (doses to about 56.7 µM), hits mostly cytotoxic; 0.49% of 400,000 active; note: nearly all actives have a fitted effect of over 40% in size
A number is an active result; - = inactive; ? = inconclusive; . = not tested or not shown; ! = repeats disagree; [ ] = dose if it differs, or a comment. Sampled rows, rich in hits. Any-hit rate of the full collection: about 2.9%. Calls come from the whole dose curve; as a rule, active = well fitted curve in the direction sought with a large enough effect; inconclusive = small, poorly fitted or top-dose-only effect, or another doubt; inactive = no such curve, though single readings can be large; an effect the other way counts as inactive or inconclusive.

SMILES	Nrf2 ARE act	ATXN2 expr inh	A549 tox	Nrf2 inh	S2 tox
COc1cccc(Nc2ncccc2C(=O)Nc2ccccc2)c1	-	-	?	21µM	-
Cc1ccc(OCC(=O)c2cc(C)n(-c3ccccc3)c2C)c([N+](=O)[O-])n1	-	3.16µM	-	?	-
Oc1ccc(C[C@H]2CNCCN2CCc2cc(C(F)(F)F)cc(C(F)(F)F)c2)cc1	-	?	-	-	.
COC(=O)c1sc(NC(=S)NC(=O)c2ccccc2C)nc1C	-	-	-	?	-
Cc1nc2cc(-c3ccccc3)nn2c(C)c1CCC(=O)N1CCN(c2ccc(F)cc2)CC1	-	?	-	5.2µM	-
Cn1c(N)c(C(=O)COC(=O)c2cccnc2Cl)c(=O)n(C)c1=O	-	-	-	-	-
COc1ccc(N2CCN(c3oc(COc4ccccc4)nc3C#N)CC2)cc1	-	-	-	-	-
CCCCc1ccc(NC(=O)N2CCN(c3cc(C)nc4ccccc34)CC2)c(C)c1	-	17.8µM	?	?	?
Cc1cc(C(=O)CCl)c(C)n1-c1cccc([N+](=O)[O-])c1	-	?	-	-	25.1µM
O=C(CCl)N(C/C=C/c1ccccc1)c1ccc2c(c1)OCCO2	?	1.3µM	-	?	1.3µM
O=C1NC[C@@H](CCCCN2C[C@H](Cc3ccccc3)N(CC3CCCCC3)C(=O)C2=O)N(CC2CCCCC2)C1=O	-	-	.	.	14µM
CN(C)C(=O)CNC(=O)Cc1ccccc1	.	-	.	.	-
COc1cc(NC(=O)c2cc3ccccc3cc2OC)ccc1NC(=O)c1cccs1	-	?	-	5.2µM	-
O=C(N/N=C/C(Cl)=C/c1ccccc1)c1ccncc1	22µM	-	-	-	-
O=C(NCCc1ccccn1)C1CC12CCN(C(=O)c1cccc(C(F)(F)F)c1)CC2 (configuration not stated)	.	.	.	.	-
NC[C@H]1O[C@H](O[C@H]2[C@H](O[C@@H]3O[C@H](CO)[C@@H](O)[C@H]3O)C(O)[C@H](N)C[C@@H]2N)[C@H](N)[C@@H](O)[C@@H]1O (some centres not stated)	.	-[11.3 µM]	.	.	-[11.3 µM]
Cn1nnnc1Sc1ncnc2scc(-c3ccccc3F)c12	.	.	-	?	.
COc1cc(OC)c(NC(=O)c2csc(C)c2)cc1Cl	13µM	-	-	-	-
CN(C)c1ccc(C=c2c3ccccc3n3c2cc(-c2ccccc2)[n+]3C)cc1	-	?	16µM	5.8µM	6µM
COc1ccc(C(=O)NCCn2cc(SCC(=O)Nc3nnc(C)s3)c3ccccc32)cc1	-	-	-[1.84 µM]	10.3µM	-
Cc1ccccc1CN1CCc2nnc(C(C)NC(=O)c3cc(F)ccc3F)n2CC1 (configuration not stated)	.	.	.	.	-
CCC(=O)N1c2ccccc2CC1C(=O)NCCCN1CCN(c2cccc(Cl)c2)CC1 (configuration not stated)	-	-	-	.	?
Cc1ccc(NC(=O)Nc2nnc(N(C)C3CCCCC3)s2)c(Cl)c1	-	-	-	-	-
CC1=C(C(=O)Nc2ccc(Cl)cc2)C(c2ccccc2)n2ncc(C(=O)Nc3ccccc3)c2N1 (configuration not stated)	-	.	-	16µM	.
Cc1ccc2nc3c(c(Nc4ccc(C)c(C)c4)c2c1)CCC3	-	?	?	?	18µM
SMILES	Nrf2 ARE act	ATXN2 expr inh	A549 tox	Nrf2 inh	S2 tox
CC(C)NC(=O)c1cn(C2CCC(NC(=O)C(C)(C)C)CC2)nn1 (configuration not stated)	.	.	.	.	-
CCn1nc(C)c(C(=O)Nc2cc(Oc3cc(C)cc(C)c3)cc([N+](=O)[O-])c2)c1C	-	-	?	20.6µM	-
O=C(OCn1ncc(Br)c(Br)c1=O)c1ccc(F)cc1	?	7.9µM	?	?	14µM
CNC(=S)N(CCc1c(C)[nH]c2ccc(C)cc12)Cc1cc(OC)c(OC)c(OC)c1	-	-	?	23.1µM	?
CCN(CC)S(=O)(=O)c1ccc(C)c(NC(=S)N2CCN(c3ccccn3)CC2)c1	-	?	-	?	-
O=C(COC(=O)Cc1ccccc1F)Nc1cc(S(=O)(=O)N2CCOCC2)ccc1N1CCCC1	-	-	-	-	1µM
CCN(c1cccc(C)c1)C(CNS(=O)(=O)c1ccccc1)c1ccccc1 (configuration not stated)	-	?	-	?	?
C=C(CN(C)C)C(=O)c1ccc(OC2OC(COC(C)=O)C(OC(C)=O)C(OC(C)=O)C2OC(C)=O)cc1 (configuration not stated)	?	?	?	?	9.5µM
O=S(=O)(c1ccc(Cl)s1)N1CCN(C/C=C/c2ccccc2)CC1	-	-	-	10µM	-

Screening data from PubChem BioAssay.
